Screens: PubChem BioAssay, National Center for Advancing Translational Sciences (NCATS)
ERG-DNA inh: inhibitors of human ERG Ets domain-DNA interaction; P11308; fluorescence polarization, His-ERG Ets domain / labelled DNA; Potency, µM (highest dose often 76.9 µM), inactives show top-dose FP activity, negative = inhibition, actives largely listed as inhibitors; 370,000 tested, 0.028% active; active = well fitted inhibition curve with a large enough effect in the polarisation, with a control signal flat; inconclusive = small, poorly fitted or top-dose-only effect, or effect the other way, or a change in a side signal; inactive = no such curve, though single readings can be large or run the other way; the % refers to the polarisation;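 also: polarization taken with two DNA probes labelled with fluorescein and Texas red; potency is read from the fitted curve at half-maximal effect; % of control where 0% means no effect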
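His-tagged ERG Ets domain (1 uM in the protein solution; 300mM KCl, 50mM Tris-HCl, 1mM EDTA, 1mM DTT, pH 7.5) received compound, then a probe mix of 5 nM fluorescein-DNA and 100nM Texas-615-DNA. Fluorescence polarization was read for both dyes.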
Giardia killer: Giardia lamblia killing. Giardia lamblia trophozoite viability. activity change, % at 7.66 µM, hits read low. 340,000 tested, 0.15% active; in the data active = activity change below about -80%; inconclusive = between about -30% and that limit;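 also: parasites exposed to compound for two days anaerobically before the ATP read; % is scaled to controls: 0 for no effect and ±100 for the full control effect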
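ATP-content bioluminescence gauges trophozoite survival. Cells (100/well) receive compound and incubate anaerobically for 48 hrs at 37 deg C; detection reagent follows for 15-30 min at room temperature.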
a7 integrin act: integrin-mediated muscular dystrophy alleviation activation; alpha7betagal myoblasts, beta-gal FDG fluorescence, 48 h; 350,000 tested, 0.064% active; AID 624291; Potency, µM (highest dose often 38.3 µM), without a hit: at the highest dose activation, usual class: activators;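 also: potency is read from the fitted curve at half-maximal effect; 100% = response of the positive control SU9516; nearly all actives have a fitted effect of over 60% in size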
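Alpha7betagal+/- myoblasts (passage 13) were plated 16-24 hr, then exposed to compounds (1:260 dilution of DMSO stock) for 48 hours at 37C. After MPER lysis, β-galactosidase reporter activity was read as FDG fluorescence (ex 480/em 540) after 30 minutes.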
RORgamma inh: inhibitors of mouse ROR gamma transcriptional activity | Potency, µM (highest dose often 53.6 µM), for the others: top-dose activity change, negative = inhibition, usual class: inhibitors | 310,000 tested, 5.4% active | AID 2551 | Drosophila S2 Gal4-RORgamma UAS-luciferase reporter, 20 h; also: potency is read from the fitted curve at half-maximal effect; % is scaled to controls: 0 for no effect and ±100 for the full control effect; nearly all actives have a fitted effect of over 60% in size
Target sequence (P51450 whole entry, looked up, the tested form may be a part): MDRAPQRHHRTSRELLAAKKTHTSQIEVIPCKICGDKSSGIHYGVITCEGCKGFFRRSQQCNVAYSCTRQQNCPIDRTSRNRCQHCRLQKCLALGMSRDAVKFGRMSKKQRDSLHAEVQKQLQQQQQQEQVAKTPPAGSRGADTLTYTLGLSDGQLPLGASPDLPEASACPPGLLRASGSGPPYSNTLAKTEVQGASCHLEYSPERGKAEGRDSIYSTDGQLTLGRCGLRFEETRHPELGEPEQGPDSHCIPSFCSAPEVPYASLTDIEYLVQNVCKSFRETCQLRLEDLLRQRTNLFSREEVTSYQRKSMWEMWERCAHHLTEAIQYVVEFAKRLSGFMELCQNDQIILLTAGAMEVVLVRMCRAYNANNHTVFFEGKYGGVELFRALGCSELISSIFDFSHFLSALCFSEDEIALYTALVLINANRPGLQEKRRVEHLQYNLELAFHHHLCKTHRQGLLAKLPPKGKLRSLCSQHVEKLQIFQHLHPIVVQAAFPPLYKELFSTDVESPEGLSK
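Stable Schneider cell line, Gal4 DNA-binding domain fused to ROR gamma, UAS-luciferase. Cmpd 1 hr RT → CuSO4 700 uM final → 20 hr RT → luciferase reagent 10 min → luminescence.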
VP16 counter: inhibits Gal4-VP16 luciferase reporter, ROR gamma counter-screen; Drosophila S2 Gal4-VP16 UAS-luciferase, luminescence, 20 h; 310,000 tested, 3.5% active; AID 2546; Potency, µM (doses to about 53.6 µM), for inactives: at the highest dose activity, negative = inhibition, hits mostly inhibitors;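 also: Gal4-VP16 expression switched on by copper sulfate through the metallothionein promoter; potency is read from the fitted curve at half-maximal effect; % is scaled to controls: 0 for no effect and ±100 for the full control effect; nearly all actives have a fitted effect of over 50% in size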
An asterisk follows results filed as active; ? = inconclusive; / = no result given; [ ] = dose if it differs, or a comment. The sample as a whole holds a higher share of hits than the screen did. Unless noted, calls follow the shape of the dose curve; as a rule, active = well fitted curve in the direction sought with a large enough effect; inconclusive = small, poorly fitted or top-dose-only effect, or another doubt; inactive = no such curve, though single readings can be large; an effect the other way counts as inactive or inconclusive.

SMILES | ERG-DNA inh | Giardia killer | a7 integrin act | RORgamma inh | VP16 counter
Fc1ccc(Br)cc1C1C=C(c2ccc(Br)s2)Nc2ncnn21 (centres undefined) | 4% | 10 | 2% | 35µM* | 3%[0.365 µM]
COc1ccc(C(=O)CC(=O)C(=O)Nc2ccc(Cl)cc2)cc1 | 8% | -8 | -28% | 7.1µM* | 13µM*
CCN(CC)C(=O)Cn1cc(S(=O)(=O)CC(=O)Nc2ccc(C(N)=O)cc2)c2ccccc21 | -4% | 22 | 17% | -30% | 0%
O=C(N/N=C\c1ccc(Sc2ccccn2)o1)c1cccc(F)c1 | 1% | 4 | -4% | 10µM* | -15%
CC(=O)Oc1ccc(-n2c(=O)c3ccccc3c3ccccc3c2=O)cc1 | -5% | -12 | 2% | 7% | -4%
O=C(N/N=C/c1ccccc1O)C(=O)N1CCCCCC1 | 4% | 26 | -39% | 13µM* | 13µM*
O=C(NN=C(Cc1ccccc1)Cc1ccccc1)c1ccc(F)cc1 | 7% | 5 | 3% | ? | ?
COc1ccccc1C/C(N)=N/OC(=O)c1cccc([N+](=O)[O-])c1 | -8% | -14 | 5% | 10µM* | -24%
COc1ccc(C(=O)/C=C2/C(=O)Nc3ccccc32)cc1 | -6% | 4 | -52% | 10µM* | ?
S=c1[nH]nc(C2CCCCC2)n1/N=C/c1ccccn1 | 1% | 13 | -49% | -13% | -10%[10 µM]
N#CCCS(=O)(=O)c1nnnn1-c1ccccc1 | / | / | / | 2.8µM* | 4.5µM*
COc1ccc(/C=N\NC(=O)c2c(C)nc3ccc(Br)cn23)cc1 | -3% | 6 | -43% | 10µM* | -102%
Cc1ccc(-c2cn3c(n2)CCCC3)cc1 | 4% | 6 | 11% | 8.9µM* | ?
O=C1C(NS(=O)(=O)c2cccs2)=C(N2CCOCC2)C(=O)c2ccccc21 | -3% | -16 | -4% | -23% | -13%
CCc1ccccc1OCC(=O)Nc1nc(-c2cccnc2)cs1 | 0% | -11 | -50% | 3.2µM* | 11µM*
COc1ccccc1NC(=S)N(c1ccccc1)C(C)C | 15% | 22 | -14% | ? | -5%
O=C(N/N=C/c1cn(-c2ccccc2)nc1-c1cccnc1)c1cccnc1 | 12% | 11 | ? | 14µM* | ?
COc1ccc(CCNc2cc(N3CCN(C(=O)c4ccc(C)cc4)CC3)ccc2[N+](=O)[O-])cc1OC | / | / | / | ? | -28%
COc1cc(/C=C2\CCc3c2nc2ccccc2c3C(=O)O)cc(OC)c1OC | -1% | ? | 21% | 10µM* | ?
COc1ccc(C(=O)NC(=S)N2CCC(C)CC2)cc1Br | 6% | -2 | -26% | 0.63µM* | 0.89µM*
COc1ccc(/C=C2\SC(=S)N(CCCC(=O)N3CCOCC3)C2=O)cc1 | -10% | -2 | -41% | / | /
Cc1ccc(-c2c3c(=O)n(C)c(=O)n(C)c3c3c(C(F)(F)F)nc4ccccc4n23)cc1 | 5% | / | / | / | /
CC1(C)CC(=O)c2cnn(-c3nc4ccccc4[nH]3)c2C1 | -10% | 9 | 11% | 8.9µM* | ?
Cc1cc(OCC(=O)NNC(=S)NCC2CCCO2)cc(C)c1Cl (centres undefined) | 59% | -16 | ? | 3.2µM* | 6.3µM*
COc1cccc(C(c2sc3nc(-c4ccco4)nn3c2O)N2CCN(c3ccccc3F)CC2)c1 (centres undefined) | 0% | / | / | / | /
SMILES | ERG-DNA inh | Giardia killer | a7 integrin act | RORgamma inh | VP16 counter
OC[C@@H]1O[C@](CO)(O[C@H]2O[C@H](CO)[C@@H](O)[C@H](O)[C@H]2O)[C@H](O)[C@H]1O | / | / | / | 6% | -1%
O=C(NC(=O)c1ccccc1)Nc1ccccn1 | / | / | / | 0.5µM* | 1.6µM*
CC(=O)Nc1cccc(-c2cn3ccccc3n2)c1 | 4% | -3 | ? | 3% | -20%
O=C(CCCN1C(=O)/C(=C/c2ccccc2Cl)SC1=S)NNC(=O)c1ccccc1 | 4% | -12 | -45% | 3.2µM* | 7.1µM*
COc1ccc(-c2cn(-c3ccccc3)c(=S)[nH]2)cc1OC | -10% | -10 | -8% | 5.6µM* | 11µM*
CC(C)=NO[C@@H](C)c1cn([C@H](CO)Cc2ccccc2)nn1 | / | / | / | 4%[10 µM] | -5%[10 µM]
Cc1ccc(/C=N/NC(=O)c2c(C)nc3ccc(Br)cn23)cc1 | -2% | 32 | 0% | 7.1µM* | ?
Cc1c(Cl)cccc1NC(=S)Nc1ccc2[nH]c(=O)[nH]c2c1 | 12% | 7 | -19% | 0% | -17%
CCC1CCCCN1S(=O)(=O)c1ccc(C(=O)Nc2sc3c(c2C(=O)NC)CCC3)cc1 (centres undefined) | 2% | / | / | / | /
O=[N+]([O-])c1ccc(C(O)CN=Cc2ccc(O)cc2O)cc1 (centres undefined) | -1% | -9 | -17% | ? | ?
COC(=O)C1=C(C)[C@@H](O)[C@@H](C)[C@H](c2c(OC)c(OC)c(C)c(OC)c2OC)O1 | / | / | / | -2%[10 µM] | -11%[10 µM]
COc1ccc(CNC(=O)C2CCCN(C(=O)N3CCOc4ccccc43)C2)cc1 (centres undefined) | -15% | / | / | / | /
Cc1ccc(-c2nn3c(C)nnc3c3ccccc23)cc1S(=O)(=O)NCC(C)O (centres undefined) | -10% | / | / | / | /
CN(C1=C(N2CCOCC2)C(=O)c2ccccc2C1=O)c1ccccc1 | -7% | -12 | 0% | 14µM* | -26%
Cc1ccc(OCCCCn2cnc3ccccc32)cc1 | 5% | 12 | 1% | -1% | -15%
COc1ccc(N2CC(NC(=O)Cc3cccs3)CC2=O)cc1 (centres undefined) | -4% | / | / | / | /
S=C1NC2=C(CCCC2)C2(CCCCC2)N1 | 6% | 0 | -5% | 2µM* | 1.8µM*
COc1ccc2c(C)nc(Nc3nc(-c4ccccc4)cc(=O)[nH]3)nc2c1 | 18% | 6 | -70% | 4.5µM* | 4µM*
Cc1ccc2oc(C(Cl)(Cl)Cl)cc(=O)c2c1 | / | 13 | -10% | 5µM* | ?
CC(C)(NC(=O)NC(CO)c1ccccc1)c1cccc(C(C)(C)NC(=O)NC(CO)c2ccccc2)c1 (centres undefined) | 7% | -8 | 6% | / | /
CCc1ccc(NC(=O)CC2C(=O)N(c3ccc(C)cc3)C(=O)N2C2CC2)cc1 (centres undefined) | -9% | -12 | 20% | 32% | 2%
